Sampled rows, rich in hits. Any-hit rate of the full collection: about 5%.
USP10 inh – human USP10 deubiquitinase inhibition; 47,000 tested, 1.1% active; inhibition, % at 20 µM; purified USP10, Ub-rhodamine fluorescence, 60 min; Q14694
USP7 block – human USP7 deubiquitinase inhibition. 47,000 tested, 0.3% active. Q93009. purified USP7, Ub-rhodamine cleavage fluorescence. inhibition, % at 20 µM
UCHL1 block – inhibitors of human UCHL1 deubiquitinase; P09936; purified UCHL1, Ub-rhodamine cleavage fluorescence; inhibition, % at 20 µM; 47,000 tested, 0.2% active
USP8 inh – human USP8 deubiquitinase inhibition; P40818; purified USP8, Ub-rhodamine cleavage fluorescence, 30 min; inhibition, % at 20 µM; 47,000 tested, 4.2% active; AID 1645853
Target sequence (P40818 whole entry, looked up): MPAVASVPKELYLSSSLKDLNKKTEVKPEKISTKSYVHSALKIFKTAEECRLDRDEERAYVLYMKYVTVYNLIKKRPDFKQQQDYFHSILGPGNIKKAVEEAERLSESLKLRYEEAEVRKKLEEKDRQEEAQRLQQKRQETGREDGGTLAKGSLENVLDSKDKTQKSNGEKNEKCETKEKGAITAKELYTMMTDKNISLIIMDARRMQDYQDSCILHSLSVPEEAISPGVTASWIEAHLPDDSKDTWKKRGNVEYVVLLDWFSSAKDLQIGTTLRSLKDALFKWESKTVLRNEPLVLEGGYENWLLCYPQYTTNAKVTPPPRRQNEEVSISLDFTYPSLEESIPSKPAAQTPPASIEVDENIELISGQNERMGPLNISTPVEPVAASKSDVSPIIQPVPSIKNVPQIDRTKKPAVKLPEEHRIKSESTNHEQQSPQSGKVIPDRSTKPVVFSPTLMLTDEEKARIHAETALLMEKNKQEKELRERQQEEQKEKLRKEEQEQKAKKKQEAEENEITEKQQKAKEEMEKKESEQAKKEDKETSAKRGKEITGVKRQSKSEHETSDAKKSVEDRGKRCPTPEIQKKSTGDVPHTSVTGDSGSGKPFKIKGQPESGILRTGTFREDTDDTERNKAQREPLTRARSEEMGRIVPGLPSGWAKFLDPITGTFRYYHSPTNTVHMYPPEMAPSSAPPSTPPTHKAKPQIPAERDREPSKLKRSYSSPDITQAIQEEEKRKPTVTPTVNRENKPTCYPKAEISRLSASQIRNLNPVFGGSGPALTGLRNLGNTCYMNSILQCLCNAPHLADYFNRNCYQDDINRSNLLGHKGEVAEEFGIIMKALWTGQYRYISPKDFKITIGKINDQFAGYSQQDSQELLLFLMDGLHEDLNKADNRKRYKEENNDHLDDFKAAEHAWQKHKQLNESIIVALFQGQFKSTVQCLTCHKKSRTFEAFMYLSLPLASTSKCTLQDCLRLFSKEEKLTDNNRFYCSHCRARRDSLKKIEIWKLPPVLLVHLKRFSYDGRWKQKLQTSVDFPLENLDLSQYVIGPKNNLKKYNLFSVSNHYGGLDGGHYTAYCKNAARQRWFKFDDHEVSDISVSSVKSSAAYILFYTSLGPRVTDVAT
Large screens that a line does not name were inactive. Rule as the data show it: active = inhibition above about 30%; inactive = the rest.

O=C(Nc1ccccc1F)C1CCCN(S(=O)(=O)Cc2ccc(F)cc2)C1 (stereo unspecified)	none
COc1cc2c(cc1OC)CN(Cc1cc(=O)n3ccsc3n1)CC2	USP8 inh 56
O=C(c1ccc(-c2ccccc2)cc1)c1nc(N2CCOCC2)c2c3c(sc2n1)CCCC3	none
Cc1nc(-c2noc(-c3cccc(F)c3)n2)cn1CC(=O)Nc1ccccc1	USP10 inh 62, USP8 inh 38
Cc1ccccc1NC(=O)CSc1nccn(-c2ccc(F)c(F)c2)c1=O	none
CCOc1cc(N2CCOCC2)c(OCC)cc1NC(=O)c1cc(-c2ccncc2)nc2ccccc12	USP8 inh 70
Cc1ccc(NC(=O)Cc2nnc3cc(-c4nc(C)no4)ccn23)cc1	USP10 inh 46, USP7 block 39, USP8 inh 62
Cn1c2ccccc2c(=O)c2c(=O)n(Cc3ccco3)c(-c3ccccc3F)nc21	USP10 inh 61, USP8 inh 90
O=c1ccc(-c2noc(-c3n[nH]c4ccccc34)n2)c[nH]1	USP8 inh 56
Cc1ccc(NC(=O)Nc2ccc(C)n(CC(=O)Nc3cccc(C)c3)c2=O)cc1	USP10 inh 53, USP7 block 31, USP8 inh 94
COc1ccc(C(=O)OCC(=O)N2CCC(Cc3ccccc3)CC2)c(OC)c1	none
O=C(CSc1nnc(-c2ccccc2)o1)Nc1ccc2c(c1)OCCCO2	none
O=C(Nc1ccc(O)cc1)c1cccn2c(-c3ccccc3F)nnc12	USP8 inh 56.4
COc1cc(C2C3=C(CC(c4ccco4)CC3=O)Nc3ccccc3N2C(=O)c2ccccc2)cc(OC)c1OC (stereo unspecified)	USP8 inh 34
COc1cc(-c2nc3c(c(=O)c4ccccc4n3C)c(=O)n2Cc2ccco2)cc(OC)c1OC	none
Cc1nc(-c2ccc(C(=O)Nc3ccc(F)cc3)cc2)cs1	USP7 block 34, USP8 inh 65
COc1ccc(C2CC(=O)c3cnc4c(c3C2)c(=O)n(C)c(=O)n4C)cc1 (stereo unspecified)	none
Cc1cccc(NC(=O)Nc2ccc(C)n(CC(=O)Nc3ccccc3)c2=O)c1	none
CC1(O)OC[C@H](O)[C@@H]1O (stereo partly specified)	none
CC(C)(C)c1cc2nc3c(c(=O)n2[nH]1)CN(Cc1ccc(Br)s1)CC3	USP8 inh 40
O=C(NCc1ccc2c(c1)OCO2)c1cc2c(s1)-c1ccccc1OC2	USP8 inh 56
Cn1c(CCN2CCOCC2)nc2cc(NC(=O)C3CCCCC3)ccc21	none
O=C(c1cccnc1)N1CCC2(CC1)CC1(CO2)Nc2ccccc2-n2cccc21 (stereo unspecified)	USP8 inh 92.9
O=C(c1ccccc1)N1C[C@@H]2OCC(=O)N(C3CCOCC3)[C@H]2C1	none
CCCCCn1c(SCc2cccnc2)nc2cc(C(=O)NCc3ccco3)ccc2c1=O	none
CCc1ccccc1S(=O)(=O)Nc1cccn2cnnc12	none
CCOc1ccc(-n2nnnc2CNS(=O)(=O)c2ccc(Cl)cc2)cc1	none
COc1ccc(C(=O)C(C)OC(=O)c2cccc(S(=O)(=O)Nc3cc([N+](=O)[O-])ccc3OC)c2)c(OC)c1 (stereo unspecified)	USP10 inh 37
CC(C)(C)c1cc(C(F)(F)F)n2nc(-c3ccc(Br)cc3)cc2n1	none
CC(C)(NC(=O)Cc1ccccc1)c1nc2c(c(C(N)=O)n1)OCO2	none (no result: USP7 block)
O=C(NC1CCCC1)c1ccc2c(c1)N(Cc1cccc(Cl)c1)C(=O)c1ccccc1S2	none
O=C(Nc1cccc(C(F)(F)F)c1)c1cc2c(s1)-c1ccccc1OC2	USP8 inh 72
Cc1nnc(Nc2ccc(C(=O)Nc3c(Cl)cccc3Cl)cc2)c2ccccc12	none
O=C(NC1CCCCC1)C(c1ccccc1)N(C(=O)c1cccs1)c1ccc2c(c1)OCO2 (stereo unspecified)	none
Cc1cccc(Nc2cccc(C3CCCN3C(=O)c3cnccn3)n2)n1 (stereo unspecified)	none
Cc1c(OCC(=O)NCc2ccccc2Cl)ccc2c3c(c(=O)oc12)CCC3	USP8 inh 52
COc1cccc(C(=O)Nc2cc3c4c(c2)CC(=O)N4CCC3)c1	USP8 inh 65
O=C(Nc1ccc(F)cc1)Nc1ccc2ccccc2n1	USP8 inh 50.6
CN1c2ccccc2C(=O)NC12CCN(C(=O)c1ccccc1)CC2	none
COc1ccccc1NC(=O)c1nc(-c2cn(-c3ccc(F)cc3)nn2)no1	USP8 inh 57
O=C(Nc1ccc2c(c1)OCCO2)Nc1ccccc1OCc1cc(=O)n2ccccc2n1	none
O=C1C=C(O)c2c(O)cc(O)cc2C1=O	USP10 inh 79, USP7 block 85, UCHL1 block 94, USP8 inh 82
NS(=O)(=O)c1ccc(NC(=O)COC(=O)c2sc3cc(F)ccc3c2Cl)cc1	USP8 inh 37

Assay outcomes from PubChem.
